Results filed as inconclusive are left out. Active and inactive are the calls of the source. Unless noted, calls follow the shape of the dose curve; as a rule, active = well fitted curve in the direction sought with a large enough effect in the repeat runs; inconclusive = weak or mixed curves; inactive = no such curve, though single readings can be large; an effect the other way counts as inactive or inconclusive.
What was measured:
[1] = target: Aryl hydrocarbon receptor (Homo sapiens) (UniProt P35869); assay: qHTS assay to identify small molecule that activate the aryl hydrocarbon receptor (AhR) signaling pathway (AID 743085);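 also: HG2L7.5c1 human HepG2 liver cells with stably integrated DRE-driven firefly reporter; series mostly up to about 70 µM; nearly all actives have a fitted effect of over 15% in size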
Aryl hydrocarbon receptor (Homo sapiens), sequence (P35869 whole entry, looked up): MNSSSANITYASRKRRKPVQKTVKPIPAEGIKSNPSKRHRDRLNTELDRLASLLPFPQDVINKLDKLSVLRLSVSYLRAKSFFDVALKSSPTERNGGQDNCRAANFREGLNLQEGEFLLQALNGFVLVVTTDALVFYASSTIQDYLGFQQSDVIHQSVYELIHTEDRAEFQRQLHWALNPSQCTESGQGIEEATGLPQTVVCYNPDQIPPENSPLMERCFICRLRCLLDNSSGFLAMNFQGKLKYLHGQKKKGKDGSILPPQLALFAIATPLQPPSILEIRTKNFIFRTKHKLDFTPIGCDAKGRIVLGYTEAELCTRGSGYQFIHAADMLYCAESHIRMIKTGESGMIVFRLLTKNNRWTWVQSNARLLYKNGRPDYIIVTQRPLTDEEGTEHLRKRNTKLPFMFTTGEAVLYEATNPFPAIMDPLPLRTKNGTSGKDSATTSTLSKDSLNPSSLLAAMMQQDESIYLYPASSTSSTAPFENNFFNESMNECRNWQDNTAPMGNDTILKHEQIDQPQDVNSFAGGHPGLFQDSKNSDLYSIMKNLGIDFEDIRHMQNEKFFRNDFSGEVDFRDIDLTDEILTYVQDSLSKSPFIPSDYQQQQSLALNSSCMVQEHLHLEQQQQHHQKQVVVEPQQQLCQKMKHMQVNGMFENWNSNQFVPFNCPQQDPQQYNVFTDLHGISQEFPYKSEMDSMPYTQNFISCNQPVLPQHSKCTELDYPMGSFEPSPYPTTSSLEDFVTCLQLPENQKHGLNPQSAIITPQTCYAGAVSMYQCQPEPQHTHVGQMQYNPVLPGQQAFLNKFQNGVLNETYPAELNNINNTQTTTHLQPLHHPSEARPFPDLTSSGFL
Summary of the method: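 Steps: seed HepG2-AhR-luc cells; allow 5 h at 37C; pin-transfer test compound or vehicle; incubate 24 h at 37C; add viability dye (30 min, 37C) and read fluorescence; add luciferase substrate (30 min, RT) and read luminescence.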

[2] = qHTS assay to identify small molecule that activate the aryl hydrocarbon receptor (AhR) signaling pathway - cell viability counter screen (AID 743086);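 also: HepG2 liver cells carrying the AhR DRE luciferase reporter; series mostly up to about 70 µM; nearly all actives have a fitted effect of over 45% in size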
Summary of the method: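 HepG2-AhR-luc (HG2L7.5c1) cells, 4000/well, were preincubated 5 h at 37C, exposed to compound in qHTS format for 24 hr at 37C, then given CellTiter-Fluor for 30 min; viability was read as fluorescence in the reporter wells.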

[3] = target: Peroxisome proliferator-activated receptor gamma (Homo sapiens) (UniProt P37231); assay: qHTS assay to identify small molecule agonists of the peroxisome proliferator-activated receptor gamma (PPARg) signaling pathway (AID 743094; active = well fitted activation curve with a large enough effect in the signal ratio in the repeat runs, not every such curve was filed as active; the % refers to the signal ratio)
Peroxisome proliferator-activated receptor gamma (Homo sapiens), sequence (P37231 whole entry, looked up): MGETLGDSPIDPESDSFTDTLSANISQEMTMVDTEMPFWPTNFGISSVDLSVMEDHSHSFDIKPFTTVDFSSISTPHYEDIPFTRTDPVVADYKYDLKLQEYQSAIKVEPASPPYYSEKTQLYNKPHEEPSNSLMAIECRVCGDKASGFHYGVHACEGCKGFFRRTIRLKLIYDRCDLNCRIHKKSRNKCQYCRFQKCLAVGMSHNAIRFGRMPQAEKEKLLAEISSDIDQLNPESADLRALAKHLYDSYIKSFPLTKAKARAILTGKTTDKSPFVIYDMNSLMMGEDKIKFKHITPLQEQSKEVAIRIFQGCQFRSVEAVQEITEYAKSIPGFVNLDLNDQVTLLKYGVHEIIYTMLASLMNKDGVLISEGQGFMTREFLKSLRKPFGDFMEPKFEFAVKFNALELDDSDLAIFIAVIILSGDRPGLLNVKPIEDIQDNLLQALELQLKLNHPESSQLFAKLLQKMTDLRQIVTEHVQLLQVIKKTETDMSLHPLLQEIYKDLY
Summary of the method: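 Beta-lactamase FRET fluorescence was the read-out after a 1 h room-temperature substrate step, following 17 h compound treatment at 37C of HEK293H cells expressing a UAS-driven bla reporter responsive to PPARg.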

[4] = target: Peroxisome proliferator-activated receptor gamma (Homo sapiens) (UniProt P37231); assay: qHTS assay to identify small molecule antagonists of the peroxisome proliferator-activated receptor gamma (PPARg) signaling pathway (AID 743191; calls by dose curve; also: series mostly up to about 63 µM; nearly all actives have a fitted effect of over 30% in size)
Summary of the method: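 GeneBLAzer PPARg UAS-bla HEK293H cells carrying a UAS-driven beta-lactamase reporter were plated at 3000 cells/well, preincubated 5 h at 37C, then given compound for 17 h at 37C; LiveBLAzer B/G FRET substrate was read after 1 h at room temperature.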

[5] = qHTS assay to identify small molecule antagonists of the peroxisome proliferator-activated receptor gamma (PPARg) signaling pathway - cell viability counter screen (AID 743194); also: nearly all actives have a fitted effect of over 55% in size
Summary of the method: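 PPARg-UAS-bla HEK293H cells were plated, rested 5 h at 37 C, then treated with compounds plus rosiglitazone (50 nM final) for 17 h at 37 C; viability was then read by CellTiter-Glo luminescence after 30 min at room temperature.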

[6] = qHTS assay for small molecule agonists of the antioxidant response element (ARE) signaling pathway (AID 743202; active = well fitted activation curve with a large enough effect in the signal ratio in the repeat runs, not every such curve was filed as active; the % refers to the signal ratio)
Summary of the method: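 Read-out: LiveBLAzer B/G FRET substrate fluorescence after 2 h at room temperature, following 16 h compound treatment at 37 C of HepG2 cells carrying an ARE-driven beta-lactamase reporter.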

[7] = qHTS assay for small molecule agonists of the antioxidant response element (ARE) signaling pathway - cell viability counter screen (AID 743203; calls by dose curve; also: nearly all actives have a fitted effect of over 55% in size)
Summary of the method: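 HepG2 cells carrying ARE-driven beta-lactamase; 2,000 cells/well; 5 hrs plating; compound pinned from DMSO; 16 hrs 37C/5% CO2; CellTiter-Glo added; 30 min RT; luminescence.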

[8] = qHTS assay for small molecule activators of the heat shock response signaling pathway (AID 743210; active = well fitted activation curve with a large enough effect in the signal ratio in the repeat runs, with a control signal flat, not every such curve was filed as active; the % refers to the signal ratio; also: series mostly up to about 63 µM)
Summary of the method: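 HSE-bla HeLa cells (beta-lactamase reporter under heat shock response elements) were exposed to compounds for 5 h at 37 C, then loaded with LiveBLAzer B/G FRET substrate for 2.5 h at room temperature before fluorescence reading.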

[9] = qHTS assay to identify small molecule agonists of the peroxisome proliferator-activated receptor delta (PPARd) signaling pathway - cell viability counter screen (AID 743211); also: nearly all actives have a fitted effect of over 55% in size
Summary of the method: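 Viability of GeneBLAzer PPARd UAS-bla HEK293H cells was assessed after 17 h compound incubation at 37C, using CellTiter-Glo reagent added after the reporter read and luminescence recorded 30 min later.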

[10] = qHTS assay for small molecule activators of the heat shock response signaling pathway - cell viability counter screen (AID 743209); also: nearly all actives have a fitted effect of over 50% in size
Summary of the method: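 Luminescence from CellTiter-Glo, added after the beta-lactamase FRET read, gave the viability signal. Cells were HSE-bla HeLa treated with DMSO-dissolved compounds for 5 h at 37 C following overnight plating.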
% is scaled to controls: 0 for no effect and ±100 for the full control effect.

CCC(C(=O)OCCN(CC)CC)c1ccccc1 (stereo not drawn)
inactive: Potency [1] | Potency [2] | Potency [3] | Potency [4] | Potency [5] | Potency [6] | Potency [7] | Potency [8] | Potency [9]

CC1=CC(=O)CC(C)(C)C1(O)/C=C/C(C)=C\C(=O)O (stereo not drawn)
inactive: Potency [1] | Potency [2] | Potency [3] | Potency [4] | Potency [5] | Potency [6] | Potency [7] | Potency [10] | Potency [8] | Potency [9]

CCCCCCCCCCCC[N+](C)(C)CCCS(=O)(=O)[O-]
inactive: Potency [1] | Potency [2] | Potency [3] | Potency [4] | Potency [5] | Potency [6] | Potency [7] | Potency [10] | Potency [8]

Cc1cnc(C)c(C)n1
inactive: Potency [1] | Potency [2] | Potency [3] | Potency [4] | Potency [5] | Potency [6] | Potency [7] | Potency [10] | Potency [8] | Potency [9]

OC/C(Br)=C(\Br)CO
inactive: Potency [1] | Potency [2] | Potency [3] | Potency [4] | Potency [5] | Potency [6] | Potency [7] | Potency [10] | Potency [8] | Potency [9]

CC(C)OCC1CO1 (stereo not drawn)
inactive: Potency [1] | Potency [2] | Potency [3] | Potency [4] | Potency [5] | Potency [6] | Potency [7] | Potency [10] | Potency [9]

c1ccc(COCc2ccccc2)cc1
inactive: Potency [1] | Potency [2] | Potency [3] | Potency [4] | Potency [5] | Potency [6] | Potency [7] | Potency [10] | Potency [8] | Potency [9]

C=CC(=C)CCCC(C)(C)OC(C)=O
inactive: Potency [1] | Potency [2] | Potency [3] | Potency [4] | Potency [5] | Potency [6] | Potency [7] | Potency [10] | Potency [8] | Potency [9]

CC1CN(c2cc3c(cc2F)c(=O)c(C(=O)O)cn3-c2ccc(F)cc2F)CCN1 (stereo not drawn)
inactive: Potency [1] | Potency [2] | Potency [3] | ratio activity, negative = inhibition [4] 15.7% [at 5.95 µM] | activity change, negative = cytotoxicity [5] 5.03% [at 5.95 µM] | activation [6] 0.815% [at 8.36 µM] | viability change, negative = cytotoxic [7] -0.948% [at 8.36 µM] | activity change, negative = cytotoxicity [10] -28.5% [at 5.95 µM] | activation [8] 0.895% [at 5.95 µM] | activity change, negative = cytotoxicity [9] -0.433% [at 5.95 µM]

ON(Cc1ccccc1)Cc1ccccc1
inactive: Potency [1] | Potency [2] | Potency [3] | Potency [4] | Potency [5] | Potency [6] | Potency [7] | Potency [10] | Potency [9]

O=C(O)c1ccc(CO)o1
inactive: Potency [1] | Potency [2] | Potency [3] | Potency [4] | Potency [5] | Potency [6] | Potency [7] | Potency [10] | Potency [8]

CC(=O)[C@H]1CC[C@H]2[C@@H]3C[C@H](C)C4=CC(=O)CC[C@]4(C)[C@H]3[C@@H](O)C[C@]12C
inactive: Potency [1] | Potency [2] | Potency [3] | Potency [4] | Potency [5] | Potency [6] | Potency [7] | Potency [10] | Potency [8] | Potency [9]

Nc1ccc(S(=O)(=O)O)c(N)c1
inactive: Potency [1] | Potency [2] | Potency [3] | Potency [4] | Potency [5] | Potency [6] | Potency [7] | Potency [10] | Potency [8]

CCn1cc(C(=O)O)c(=O)c2cc(F)c(N3CCNCC3)nc21
inactive: Potency [1] | Potency [2] | Potency [3] | Potency [4] | Potency [5] | Potency [6] | Potency [7] | Potency [10] | Potency [8] | Potency [9]

CCC(C)=O
inactive: Potency [1] | Potency [2] | Potency [3] | Potency [4] | Potency [5] | Potency [6] | Potency [7] | Potency [10] | Potency [8] | Potency [9]

Cc1ccc(S)cc1
inactive: Potency [1] | Potency [2] | Potency [3] | Potency [4] | Potency [5] | Potency [6] | Potency [7] | Potency [10] | Potency [9]

CC1=CC(O)CC(C)(C)C1 (stereo not drawn)
inactive: Potency [1] | Potency [2] | Potency [3] | Potency [5] | Potency [6] | Potency [7] | Potency [10] | Potency [8] | Potency [9]

COC(OC)(C(=O)c1ccccc1)c1ccccc1
inactive: Potency [1] | Potency [2] | Potency [3] | Potency [5] | Potency [6] | Potency [7] | Potency [10] | Potency [8]

CCCCCCOC(=O)C(C)C
inactive: Potency [1] | Potency [2] | Potency [3] | Potency [5] | Potency [6] | Potency [7] | Potency [10] | Potency [8] | Potency [9]

C1COCO1
inactive: Potency [1] | Potency [2] | Potency [3] | Potency [4] | Potency [6] | Potency [7] | Potency [10] | Potency [8] | Potency [9]

C=CCCCCCCCCCCCCCCCC
inactive: activation [1] -0.177% [at 8.47 µM] | viability change, negative = cytotoxic [2] -2.48% [at 8.47 µM] | activation [3] -3.71% [at 7.08 µM] | ratio activity, negative = inhibition [4] 1.33% [at 5.95 µM] | activity change, negative = cytotoxicity [5] 1.33% [at 5.95 µM] | viability change, negative = cytotoxic [7] -4.17% [at 8.36 µM] | activity change, negative = cytotoxicity [10] 11.1% [at 5.95 µM] | activation [8] -2.33% [at 5.95 µM] | activity change, negative = cytotoxicity [9] -1.2% [at 5.95 µM]

CC(=O)Nc1ccccc1C
inactive: Potency [1] | Potency [2] | Potency [3] | Potency [5] | Potency [6] | Potency [7] | Potency [10] | Potency [8]

O=C(CCCCCCCCC#CI)Oc1ccccc1
inactive: Potency [1] | Potency [2] | Potency [3] | Potency [5] | Potency [6] | Potency [7] | Potency [10] | Potency [8] | Potency [9]

CC(C)C(OC(=O)c1ccccc1)C(C)(C)COC(=O)c1ccccc1 (stereo not drawn)
inactive: Potency [1] | Potency [2] | Potency [3] | Potency [5] | Potency [6] | Potency [7] | Potency [10] | Potency [8] | Potency [9]

Source: PubChem BioAssay (Tox21)
